Screens deposited in PubChem BioAssay by several laboratories.
Arbovirus anti = blocks arbovirus infection. arbovirus infection cell-based antiviral screen. 200,000 tested, 0.37% active. inhibition, % at 10 µM; in the data active = inhibition above about 30%
Bim-Bcl-2 = disrupts Bim peptide binding to human Bcl-2. inhibition, % at 10 µM. Bead-based flow cytometry, Bim peptide-Bcl-2 binding. P10415. 190,000 tested, 0.06% active. AID 950; in the data active = inhibition above about 40%;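 note: 0% = no compound wells with probe peptide and 100% = reference peptide inhibitor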
Bim-Bcl-XL = inhibitors of Bim-Bcl-XL interaction, human | inhibition, % at 10 µM | 190,000 tested, 0.04% active | Bim peptide-Bcl-XL binding, bead flow cytometry, fluorescence | Q07817
Bim-Bcl-W = inhibitors of Bim-Bcl-W interaction, human | bead-based flow cytometry, Bim peptide-Bcl-W binding | 190,000 tested, 0.02% active | inhibition, % at 10 µM;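 note: 0% = bound tracer without compound and 100% = peptide blocker; higher means less fluorescent Bim peptide bound to Bcl-W beads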
Target sequence (Q92843 whole entry, looked up): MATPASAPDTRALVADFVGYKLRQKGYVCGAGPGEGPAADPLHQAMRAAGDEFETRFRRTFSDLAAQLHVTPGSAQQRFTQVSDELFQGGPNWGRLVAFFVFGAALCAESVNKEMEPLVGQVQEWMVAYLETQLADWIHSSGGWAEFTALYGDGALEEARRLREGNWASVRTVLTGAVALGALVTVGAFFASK
Bfl-1 Bim block = disrupts Bim binding to human Bfl-1 | Q16548 | Bead-based flow cytometry, Bim-Bfl-1 binding inhibition | inhibition, % at 10 µM | 190,000 tested, 0.12% active | AID 1008;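 note: 0% = wells without compound plus tracer and 100% = blocker peptide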
Bcl-B Bim block = inhibitors of Bim-Bcl-B interaction, human | Q9HD36 | bead-based flow cytometry, Bim peptide-Bcl-B binding | inhibition, % at 10 µM | 190,000 tested, 0.073% active | AID 951;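 note: 0% = tracer peptide without compound and 100% = reference inhibitor peptide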
* = called active by the depositor. An excerpt weighted towards active compounds, which were near 0.56% of everything screened. Cut-off read from the data, not from the text of the source, unless noted: active = inhibition above about 40%.

SMILES	Arbovirus anti	Bim-Bcl-2	Bim-Bcl-XL	Bim-Bcl-W	Bfl-1 Bim block	Bcl-B Bim block
COC(=O)C(O)(c1ccc(NC(=S)NC(=O)c2ccccc2)cc1)C(F)(F)F (stereo not drawn)	6	0	-2	-3	-3	-2
COc1ccc(CCN(C)Cc2ccc(F)cc2F)cc1OC	71*	2	3	-2	-2	0
Cc1ccc(-c2nc(CS(=O)CC(=O)N3CCC4(CC3)OCCO4)c(C)o2)cc1 (stereo not drawn)	5	2	-2	0	0	0
Cc1nn(Cc2ccccc2)c(Cl)c1C(=O)NC1CCCc2ccccc21 (stereo not drawn)	30*	-12	-5	-3	-16	-2
O=c1c2ccccc2nc(CNCC2CCCO2)n1-c1ccc(F)cc1 (stereo not drawn)	3	-2	0	2	-4	-1
Cc1oc2ccc(OC(=O)N(C)C)cc2c1C(=O)OC(C)C	32*	-5	-6	-7	-29	-14
COP(=O)(CC(=O)O)c1ccccc1 (stereo not drawn)	8	26	51*	36	-3	95*
CN1C(=O)C(Cc2ccc3c(c2)OCO3)C(=O)N(C)C1=O	5	-6	-7	3	-11	-7
O=C(O)CP(=O)(O)c1ccc(Cl)cc1	9	-3	-3	2	0	-3
O=C(NC(=C(Cl)Cl)P(=O)(c1ccccc1)c1ccccc1)c1ccccc1	-1	3	-4	-1	0	-4
c1ccc(-c2nc(N3CCOCC3)s[n+]2-c2ccccc2)cc1	2	14	9	7	52*	-44
CN1CCN(c2ccc(/C=C3\C(=O)NC(=S)N(c4cccc(Br)c4)C3=O)o2)CC1	37*	-3	-5	-1	6	-10
COc1ccccc1N1CCN(Cc2cc(C)c(C)cc2O)CC1	32*	-2	0	0	-1	1
COc1cc(C)c(CN2CCN(c3ccccc3)CC2)cc1C	-1	2	0	0	-1	3
